Inconclusive results are not listed. Activity calls are given as the source filed them. Calls follow the shape of the dose curve; as a rule, active = well fitted cell-killing curve with a large enough effect; inconclusive = small, poorly fitted or top-dose-only effect, or effect the other way; inactive = no such curve, though single readings can be large or run the other way.
Assay: Quantitative High-Throughput drug screen in 47 multiple myeloma cell lines against the NCATS MIPE library collection: AMO1_DSMZ cell viability assay (AID 1918927; also: nearly all actives have a fitted effect of over 30% in size)
Conditions: AMO1 myeloma cells viability, CellTiter-Glo ATP luminescence, 48 h; series mostly up to 45.8 µM; viability, % of DMSO: at the top concentration
From the text: PI: Beverly A. Mock Ph.D.
Laboratory of Cancer Biology and Genetics,
Center for Cancer Research, National Cancer Institute,
National Institute of Health, Bethesda, Maryland
Drug resistance and disease progression are common in multiple myeloma (MM) patients, underscoring the need for new therapeutic combinations. […] We hypothesized that effective combinations would reduce MYC expression and enhance p16 activity. […] These preclinical data identify potentially useful drug combinations for evaluation in drug-resistant MM and reveal potential mechanisms of combined drug sensitivity.
Described herein is the primary MIPE qHTS used to cherrypick compounds. Validated compounds were then further tested for potential synergistic activiy.
[1] Peat TJ, Gaikwad SM, Dubois W, Gyabaah-Kessie N, Zhang S, Gorjifard S, Phyo Z, Andres M, Hughitt VK, Simpson RM, Miller MA, Girvin AT, Taylor A, Williams D, D'Antonio N, Zhang Y, Rajagopalan A, Flietner E, Wilson K, Zhang X, Shinn P, Klumpp-Thomas C, McKnight C, Itkin Z, Chen L, Kazandijian D, Zhang J, Michalowski AM, Simmons JK, Keats J, Thomas CJ, Mock BA. Drug combinations identified by high-throughput screening promote cell cycle transition and upregulate Smad pathways in myeloma. Cancer Lett. 2023 Aug 1;568:216284. doi: 10.1016/j.canlet.2023.216284. Epub 2023 Jun 24. PMID: 37356470; PMCID: PMC10408729.
SEQUENCE No. (e.g., 1, 2, 3, etc.); […] (e.g., Cells, Incubation, Reagent, etc.); VALUE and DESCRIPTION.
1; Cells; 5 uL; white, solid bottom 1536-well Greiner assay plate.
2; Compounds; 23 nL; Kalypsis pin tool (Wako USA) equipped with a 1536-well pin head to transfer to the assay plates.
3; Incubation; 48 hours; 37C incubation.
4; Reagent;5uL; CellTiter Glo (Promega).
5; Detector; 425V; Luminescence; Viewlux PerkinElmer.
NOTES (numbers refer to Sequence numbers above)
1. The cell-based screening methods employed in this study were like those previously published. Briefly, the corresponding myeloma cell lines were screened in 1,536-well plates with 500 cells, 5-uL per well for inhibition of cell viability (assessed by measuring ATP levels with CellTiterGlo).
2. NCATS MIPE 4.0 library of approved and investigational drugs were added using the Kalypsis pin tool. Wells treated with DMSO only for 100% viability and media only wells for 0% viability were used as controls.
3. The assay plates were covered and incubated for 48 hours in a 37C, 5% CO2 incubator with controlled humidity.
4. After 48 hours, CellTilter-GloTM luminescent substrate mix (Promega) reagent was added to the assay plate and plates we incubated for 5 min at room temperature.
5. Signal was measured as median relative luminescence units on a ViewLux (PerkinElmer) multiplate reader.
[1] Heske CM, Davis MI, Baumgart JT, Wilson K, Gormally MV, Chen L, Zhang X, Ceribelli M, Duveau DY, Guha R, Ferrer M, Arnaldez FI, Ji J, Tran HL, Zhang Y, Mendoza A, Helman LJ, Thomas CJ. Matrix Screen Identifies Synergistic Combination of PARP Inhibitors and Nicotinamide Phosphoribosyltransferase (NAMPT) Inhibitors in Ewing Sarcoma. Clin Cancer Res. 2017 Dec 1;23(23):7301-7311. doi: 10.1158/1078-0432.CCR-17-1121. Epub 2017 Sep 12. PMID: 28899971; PMCID: PMC6636827.
Potency is read from the fitted curve at half-maximal effect.

Structure (SMILES) | Potency | viability, % of DMSO
CC(C)NC[C@@H](C(=O)N1CCN(c2ncnc3c2[C@H](C)C[C@H]3O)CC1)c1ccc(Cl)cc1 | 4180 nM (active) | –
C[C@]12CC[C@@H]3c4ccc(O)cc4CC[C@H]3[C@H]1CC[C@H]2O | 14800 nM (active) | –
Cc1[nH]c(C=C2C(=O)Nc3ccccc32)c(C)c1CCC(=O)O | 1480 nM (active) | –
CCc1ccc(C(=O)Nc2cc(CN3CCN(C)CC3)cc(C(F)(F)F)c2)cc1C#Cc1cnc2ccnn2c1 | 4690 nM (active) | –
CN(N=O)C(=O)N[C@H]1C(O)OC(CO)[C@@H](O)[C@H]1O (stereo not given in full) | – | 115% (inactive)
CCC(C=C[C@@H]1OC(=O)C=C[C@H]1C)=C[C@H](C)CC=CC(C)=C[C@@H](C)C(=O)[C@@H](C)[C@H](O)[C@@H](C)CC(C)=CC(=O)O | 34.9 nM (active) | –
O=c1[nH]c(=O)n([C@H]2C[C@@H](O)[C@@H](CO)O2)cc1C=CBr | – | 96.7% (inactive)
CCOC(=O)N1CCN([N+]([O-])=NOc2ccc([N+](=O)[O-])cc2[N+](=O)[O-])CC1 | 10500 nM (active) | –
CN(C)c1ccc2cc(C(=O)N[C@@H](CCCN=C(N)CCl)C(=O)NCc3ccccc3)ccc2c1 | 1660 nM (active) | –
COc1cccc2c1C(=O)c1c(O)c3c(c(O)c1C2=O)C[C@@](O)(C(C)=O)C[C@H]3O[C@H]1C[C@H](N)[C@H](O)[C@H](C)O1 | 118 nM (active) | –
CCOC(=O)C1=C(C)NC(=S)NC1c1cccc(O)c1 (stereo not given) | 662 nM (active) | –
O=C1NC(=O)C(=Cc2ccc3nccc(-c4ccncc4)c3c2)S1 | 372 nM (active) | –
Nc1ccc(C(=O)Nc2cccc(-c3nc(N4CCOCC4)c4oc5ncccc5c4n3)c2)cn1 | 6620 nM (active) | –
CC(=O)SCC(Cc1ccccc1)C(=O)NCC(=O)OCc1ccccc1 (stereo not given) | 3720 nM (active) | –
CN(C)c1ccc(C(=O)NCCCCCCC(=O)NO)cc1 | 235 nM (active) | –
Cc1onc(-c2ccccc2)c1C(=O)N[C@@H]1C(=O)N2[C@@H](C(=O)O)C(C)(C)S[C@@H]12 | – | 120% (inactive)
CC(O)(C#Cc1ccc2c(c1)N(c1nc(N)ncc1Cl)CC2)c1nccs1 (stereo not given) | 13200 nM (active) | –
O=C(NNC(=O)c1ccc(CNS(=O)(=O)c2ccc(F)c(Cl)c2)cc1)c1ccccc1 | – | 108% (inactive)
O=C(Nc1cc2cc[nH]c2cn1)c1ccccc1 | 10500 nM (active) | –
Oc1ccc(-c2ccc(-c3cc(Nc4cccc(CNC5CC5)c4)n[nH]3)cc2)c(O)c1 | 1320 nM (active) | –

Structure (SMILES) | Potency | viability, % of DMSO
COC(=O)C1C2CC3c4[nH]c5cc(OC)ccc5c4CCN3CC2CC(OC(=O)c2cc(OC)c(OC)c(OC)c2)C1OC (stereo not given) | 20900 nM (active) | –
CCc1cnn2c(NCc3ccc[n+]([O-])c3)cc(N3CCCC[C@@H]3CCO)nc12 | 23.5 nM (active) | –
CC(C)(N)c1ccc(-c2nc3ccccc3nc2-c2ccccc2)cc1 | 14800 nM (active) | –
COc1cc(C[C@@H](CO)[C@H](CO)Cc2ccc(O)c(OC)c2)ccc1O | 4690 nM (active) | –
COc1ccc(Nc2nccc(NCCO)n2)cc1 | – | 91.5% (inactive)
Nc1nc2c(c(=O)[nH]1)N(C=O)[C@H](CNc1ccc(C(=O)N[C@@H](CCC(=O)O)C(=O)O)cc1)CN2 | – | 152% (inactive)
CCS(=O)(=O)Nc1ccc2[nH]c(O)c(C(=Nc3ccc(CN4CCCCC4)cc3)c3ccccc3)c2c1 | 148 nM (active) | –
C=C1C(=CC=C2CCC[C@]3(C)[C@@H]([C@H](C)CCCC(C)(C)O)CC[C@@H]23)C[C@@H](O)C[C@@H]1O | 935 nM (active) | –
CC(=O)O[C@H]1C[C@@H]2CC[C@H]3[C@H]4C[C@H]([N+]5(C)CCCCC5)[C@@H](OC(C)=O)[C@@]4(C)CC[C@@H]3[C@@]2(C)C[C@H]1N1CCCCC1 | – | 134% (inactive)
C=C1C[C@@]2(O)O[C@@]3(C[C@H]2C(C)C)[C@H](C)CC[C@H]13 | – | 99.5% (inactive)
CN[C@@H]1C[C@H]2O[C@@](C)([C@H]1OC)n1c3ccccc3c3c4c(c5c6ccccc6n2c5c31)C(=O)N[C@H]4O | 332 nM (active) | –
N#CC(=C(O)c1ccc(Cl)cc1Cl)c1nc2cc(Cl)ccc2c(=O)[nH]1 | 1050 nM (active) | –
C=Cc1c(C)c2cc3nc(cc4[nH]c(cc5nc(cc1[nH]2)C(C)=C5CCC(=O)O)c(CCC(=O)OC)c4C)[C@@]1(C)C3=CC=C(C(=O)OC)[C@H]1C(=O)OC | 93.5 nM (active) | –
C[C@H](NC(=O)[C@@H](O)c1cc(F)cc(F)c1)C(=O)N[C@@H]1C(=O)N(C)c2ccccc2-c2ccccc21 | – | 116% (inactive)
C=C(C)[C@@H]1CC[C@]2(C(=O)O)CC[C@]3(C)[C@H](CC[C@@H]4[C@@]5(C)CC[C@H](O)C(C)(C)[C@@H]5CC[C@]43C)[C@@H]12 | – | 109% (inactive)
COc1cc(CCc2cc(NC(=O)c3ccc(N4C[C@@H](C)N[C@@H](C)C4)cc3)n[nH]2)cc(OC)c1 | 18700 nM (active) | –
Cn1cnc(=N)c2[nH]cnc21 | 83.3 nM (active) | –
Cc1cnc(Nc2ccc(N3CCN(C)CC3)cc2)nc1Nc1cccc(S(=O)(=O)NC(C)(C)C)c1 | 1180 nM (active) | –
C[N+](C)([O-])CCNc1ccc(NCC[N+](C)(C)[O-])c2c1C(=O)c1c(O)ccc(O)c1C2=O | – | 98.1% (inactive)
OCCNC1CCCc2c1[nH]c1ccc(-c3ccccc3)cc21 (stereo not given) | 16600 nM (active) | –
